PubChem BioAssay (EPA / NIEHS)
Records with an inconclusive call do not appear. Activity calls are given as the source filed them. Rule for the calls, unless noted: active = hit-call score of the fitted dose curve at least 0.9, where 1 is the maximum; inactive = score below 0.9.

Legend:
[1] = molecular target: CCAAT/enhancer-binding protein beta (Homo sapiens) (UniProt P17676); assay: ATG_C_EBP_CIS: Attagene CIS-FACTORIAL HepG2 Assay for human CCAAT/Enhancer Binding Protein (C/EBP) beta (AID 2282927); conditions: HepG2 Attagene cis-factorial transcription factor reporter; actives raise or lower the signal
Summary of the method: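 Endogenous C/EBPb-driven reporter transcripts measured in transfected human HepG2 cells at 24 h via RT-PCR and capillary electrophoresis of labelled fragments. Activity fitted in both directions relative to DMSO baseline.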

[2] = ATG_CMV_CIS: Attagene CIS-FACTORIAL HepG2 Assay for human CMV (Internal Marker) (AID 2282928); conditions: HepG2 CMV promoter reporter, transcription factor profiling; actives raise or lower the signal;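 note: endpoint acts as a background internal control marker rather than a target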
Summary of the method: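 24 h chemical treatment, HepG2 with transient multi-reporter transfection; RNA → oligo(dT) RT → PCR → 6-FAM extension → HpaI digest → CE fluorescence. Bidirectional fit, DMSO negative control.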

[3] = molecular target: Aryl hydrocarbon receptor (Homo sapiens) (UniProt P35869); assay: ATG_Ahr_CIS: Attagene CIS-FACTORIAL HepG2 Assay for human Aryl Hydrocarbon Receptor (Ahr) (AID 2282930); conditions: HepG2 AhR cis-factorial reporter transcription; actives raise or lower the signal
Summary of the method: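 Reporter mRNA levels, quantified by RT-PCR and fluorescent capillary electrophoresis, reflect endogenous AhR transcriptional activity in HepG2 cells carrying transfected cis-promoter reporter constructs. Readout at 24 h post-dose; gain or loss fitted against DMSO baseline.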

[4] = ATG_AP_1_CIS: Attagene CIS-FACTORIAL HepG2 Assay for human Activator Protein 1 (AP-1) (AID 2282931); conditions: HepG2 Attagene cis-factorial AP-1 reporter mRNA; actives raise or lower the signal
Summary of the method: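 We transfected HepG2 cells transiently with a set of cis-regulated reporter transcription units, dosed them for 24 h, and quantified reporter mRNA via RT-PCR and capillary electrophoresis, scoring gain or loss of signal relative to DMSO.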

[5] = ATG_EGR_CIS: Attagene CIS-FACTORIAL HepG2 Assay for human Early Growth Response 1 (EGR1) (AID 2282938); conditions: HepG2 Attagene CIS-FACTORIAL EGR reporter mRNA; actives raise or lower the signal
Summary of the method: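 Multiplexed cis-reporter system in human hepatoma HepG2 cells, transiently transfected. Cells are dosed for 24 h; reporter transcripts are amplified, fluorescently tagged and sized by capillary electrophoresis, with DMSO as negative control.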

[6] = ATG_GLI_CIS: Attagene CIS-FACTORIAL HepG2 Assay for human Zinc Finger Protein GLI1 (AID 2282945); conditions: HepG2, Attagene cis-factorial reporter mRNA, GLI element; actives raise or lower the signal
Summary of the method: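 Bidirectional curve fits relative to DMSO, using reporter mRNA levels from RT-PCR plus capillary electrophoresis. Cells were HepG2 transiently carrying cis-regulated reporter constructs, harvested 24 h after dosing.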

[7] = ATG_ISRE_CIS: Attagene CIS-FACTORIAL HepG2 Assay for human Interferon Regulatory Factor 1 (IRF1) binding to an Interferon-Stimulated Response Element (ISRE) (AID 2282948); conditions: HepG2 ISRE cis-reporter (Attagene), mRNA transcription readout; actives raise or lower the signal
Summary of the method: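 Multiplexed mRNA reporter readout in human liver HepG2 cells: cis-element-driven reporters transfected, compound added for 24 h, transcripts amplified, fluorescently labelled and sized by capillary electrophoresis; curve fitting bidirectional against DMSO.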

[8] = ATG_M_06_CIS: Attagene CIS-FACTORIAL HepG2 Assay for M06 Transcription Factor (Internal Marker) (AID 2282950); conditions: HepG2 Attagene CIS-FACTORIAL M06 internal marker reporter; actives raise or lower the signal
Summary of the method: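 HepG2 liver cells, 24 h exposure. Reporter transcripts from transfected cis-element constructs quantified by RT-PCR/capillary electrophoresis fluorescence. Bidirectional curve fit against DMSO.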

[9] = molecular target: Hypoxia-inducible factor 1-alpha (Homo sapiens) (UniProt Q16665); assay: ATG_HIF1a_CIS: Attagene CIS-FACTORIAL HepG2 Assay for human Hypoxia Inducible Factor 1 (HIF1A) (AID 2282951); conditions: HepG2 Attagene cis-factorial HIF1a reporter transcription; actives raise or lower the signal
Summary of the method: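 Cis-element reporter constructs were transiently transfected into HepG2 cells, which were treated for 24 h; reporter RNA was reverse-transcribed, amplified, labelled and resolved by capillary electrophoresis.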

[10] = molecular target: Heat shock factor protein 1 (Homo sapiens) (UniProt Q00613); assay: ATG_HSE_CIS: Attagene CIS-FACTORIAL HepG2 Assay for human Heat Shock Transcription Factor 1 (HSE) (AID 2282953); conditions: HepG2 HSE cis-reporter, Attagene RNA transcription; actives raise or lower the signal
Summary of the method: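 Endogenous transcription factor activity captured via cis-promoter reporter units transfected into HepG2; treatment lasted 24 h. Fluorescence intensity of reporter fragments analysed with bidirectional curve fitting, DMSO baseline.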

[11] = ATG_TAL_CIS: Attagene CIS-FACTORIAL HepG2 Assay for human TAL Basal Promoter (AID 2282966); conditions: HepG2 Attagene cis-factorial TAL promoter reporter; actives raise or lower the signal;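 note: background control endpoint measuring basal TAL promoter reporter mRNA not a specific factor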
Summary of the method: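 Human hepatoma HepG2 cells, transfected with promoter-regulated reporter units, were treated 24 h. Reporter transcript levels, measured through RT-PCR and capillary electrophoresis, were fitted for gain or loss relative to DMSO.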

[12] = ATG_VDRE_CIS: Attagene CIS-FACTORIAL HepG2 Assay for human Vitamin D Receptor Element (VDRE) (AID 2282968); conditions: HepG2 VDRE cis-reporter transcription, actives raise or lower the signal
Summary of the method: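 Readout is VDRE-driven reporter mRNA reflecting endogenous factor activity in human HepG2 cells, sampled 24 h post-dose. Quantification used labelled RT-PCR products separated by capillary electrophoresis; bidirectional analysis relative to DMSO.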

[13] = molecular target: X-box-binding protein 1 (Homo sapiens) (UniProt P17861); assay: ATG_Xbp1_CIS: Attagene CIS-FACTORIAL HepG2 Assay for human X-box Binding Protein 1 (XBP1) (AID 2282972); conditions: HepG2 XBP1 cis-element reporter, Attagene multiplex; actives raise or lower the signal
Summary of the method: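 Multiplexed cis-reporter readout in transfected HepG2 liver cells. Exposure lasted 24 hours. Activity in either direction was fitted against DMSO as negative control and baseline.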

[14] = molecular target: Transcriptional activator Myb (Homo sapiens) (UniProt P10242); assay: ATG_Myb_CIS: Attagene CIS-FACTORIAL HepG2 Assay for human Myeloblastosis (Myb) Proto-Oncogene Transcription Factor (AID 2282986); conditions: HepG2 Attagene CIS-FACTORIAL Myb reporter transcription; actives raise or lower the signal
Summary of the method: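 Using HepG2 liver cells bearing transiently transfected cis-promoter reporter constructs, the assay measures induction or loss of reporter mRNA after 24 hours of dosing. Detection used fluorescently labeled RT-PCR products separated by capillary electrophoresis.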

[15] = molecular target: Nuclear respiratory factor 1 (Homo sapiens) (UniProt Q16656); assay: ATG_NRF1_CIS: Attagene CIS-FACTORIAL HepG2 Assay for human Nuclear Respiratory Factor 1 (NRF1) Orphan Gene (AID 2282987); conditions: HepG2 NRF1 cis-element reporter, Attagene multiplex; actives raise or lower the signal
Summary of the method: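 Reporter mRNA induction or loss in HepG2 cells after 24 h dosing; cis-regulated reporter constructs report endogenous transcription-factor activity. Quantified by RT-PCR/capillary electrophoresis fluorescence, DMSO-referenced.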

[16] = ATG_NFI_CIS: Attagene CIS-FACTORIAL HepG2 Assay for human Nuclear Factor I (NFI) (AID 2282989); conditions: HepG2 cis-regulatory reporter, NFI response element transcription; actives raise or lower the signal
Summary of the method: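 Cells: human liver HepG2, transiently transfected with promoter-regulated reporter transcription units. Exposure 24 h. Detection: fluorescent RT-PCR products separated by capillary electrophoresis, normalised to DMSO negative control.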

[17] = ATG_Oct_MLP_CIS: Attagene CIS-FACTORIAL HepG2 Assay for human Octamer-Binding Transcription Factor (Oct) (AID 2282993); conditions: HepG2 Attagene cis-factorial Oct reporter, mRNA; actives raise or lower the signal
Summary of the method: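 HepG2, transient MRTU transfection, cis promoter elements; 24 h dosing; RT-PCR/CE fluorescence read-out of reporter mRNA; fit both directions vs DMSO.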

[18] = molecular target: Cellular tumor antigen p53 (Homo sapiens) (UniProt P04637); assay: ATG_p53_CIS: Attagene CIS-FACTORIAL HepG2 Assay for human p53 Transcription Factor (AID 2282994); conditions: HepG2 p53 cis-element reporter, Attagene mRNA; actives raise or lower the signal
Summary of the method: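 Steps: transfect HepG2 with multiplexed cis reporter constructs; dose chemicals 24 h; extract RNA, reverse-transcribe, PCR-amplify reporter sequences; FAM-label, HpaI-digest, resolve fragments by CE. Activity fitted both directions relative to DMSO.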

[19] = ATG_XTT_Cytotoxicity: Cytotoxicity Assessment in the Attagene TRANS-FACTORIAL HepG2 Assay (AID 2283584; active = hit-call score of the fitted dose curve at least 0.9, where 1 is the maximum)
Summary of the method: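 24 h chemical exposure of reporter-transfected HepG2; XTT signal loss vs DMSO indicates cytotoxicity.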

[20] = ATG_NRF2_ARE_CIS: Attagene CIS-FACTORIAL HepG2 Assay for human Nuclear Factor Erythroid 2 Related Factor 2 (NFR2) response to Antioxidant Response Elements (ARE) (AID 2282992); conditions: HepG2 Attagene ARE/NRF2 reporter, transcription factor activity; actives raise or lower the signal;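 for AC50: reporter mRNA level measured by RT-PCR and capillary electrophoresis fluorescence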
Summary of the method: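 Endogenous transcription factor activity in human liver HepG2 cells is tracked via a cis-element-driven reporter within a multiplexed set. mRNA induction is read by RT-PCR and capillary electrophoresis after 24 h, with DMSO as baseline.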

Measured: AC50

Nuclear respiratory factor 1 (Homo sapiens), sequence (Q16656 whole entry, looked up): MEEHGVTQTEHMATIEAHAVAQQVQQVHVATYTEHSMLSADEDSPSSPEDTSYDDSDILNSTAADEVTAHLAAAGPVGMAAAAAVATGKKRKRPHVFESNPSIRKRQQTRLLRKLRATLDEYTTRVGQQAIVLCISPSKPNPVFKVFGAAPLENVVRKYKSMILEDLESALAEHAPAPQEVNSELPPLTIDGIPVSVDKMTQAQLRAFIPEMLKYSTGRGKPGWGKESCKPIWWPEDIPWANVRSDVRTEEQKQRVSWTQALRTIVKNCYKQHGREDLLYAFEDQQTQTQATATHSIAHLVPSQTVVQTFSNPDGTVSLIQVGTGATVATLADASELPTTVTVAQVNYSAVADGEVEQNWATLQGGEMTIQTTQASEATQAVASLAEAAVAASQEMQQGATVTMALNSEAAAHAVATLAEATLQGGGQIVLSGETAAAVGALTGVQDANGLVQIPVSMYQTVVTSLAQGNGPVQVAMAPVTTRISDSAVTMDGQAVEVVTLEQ
X-box-binding protein 1 (Homo sapiens), sequence (P17861 whole entry, looked up): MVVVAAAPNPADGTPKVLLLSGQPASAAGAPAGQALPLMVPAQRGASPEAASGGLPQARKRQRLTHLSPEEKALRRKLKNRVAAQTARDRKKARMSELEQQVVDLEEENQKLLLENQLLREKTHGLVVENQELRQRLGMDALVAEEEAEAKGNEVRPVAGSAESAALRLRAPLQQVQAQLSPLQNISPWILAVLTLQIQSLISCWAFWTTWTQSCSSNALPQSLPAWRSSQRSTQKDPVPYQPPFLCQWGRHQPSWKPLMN
Aryl hydrocarbon receptor (Homo sapiens), sequence (P35869 whole entry, looked up): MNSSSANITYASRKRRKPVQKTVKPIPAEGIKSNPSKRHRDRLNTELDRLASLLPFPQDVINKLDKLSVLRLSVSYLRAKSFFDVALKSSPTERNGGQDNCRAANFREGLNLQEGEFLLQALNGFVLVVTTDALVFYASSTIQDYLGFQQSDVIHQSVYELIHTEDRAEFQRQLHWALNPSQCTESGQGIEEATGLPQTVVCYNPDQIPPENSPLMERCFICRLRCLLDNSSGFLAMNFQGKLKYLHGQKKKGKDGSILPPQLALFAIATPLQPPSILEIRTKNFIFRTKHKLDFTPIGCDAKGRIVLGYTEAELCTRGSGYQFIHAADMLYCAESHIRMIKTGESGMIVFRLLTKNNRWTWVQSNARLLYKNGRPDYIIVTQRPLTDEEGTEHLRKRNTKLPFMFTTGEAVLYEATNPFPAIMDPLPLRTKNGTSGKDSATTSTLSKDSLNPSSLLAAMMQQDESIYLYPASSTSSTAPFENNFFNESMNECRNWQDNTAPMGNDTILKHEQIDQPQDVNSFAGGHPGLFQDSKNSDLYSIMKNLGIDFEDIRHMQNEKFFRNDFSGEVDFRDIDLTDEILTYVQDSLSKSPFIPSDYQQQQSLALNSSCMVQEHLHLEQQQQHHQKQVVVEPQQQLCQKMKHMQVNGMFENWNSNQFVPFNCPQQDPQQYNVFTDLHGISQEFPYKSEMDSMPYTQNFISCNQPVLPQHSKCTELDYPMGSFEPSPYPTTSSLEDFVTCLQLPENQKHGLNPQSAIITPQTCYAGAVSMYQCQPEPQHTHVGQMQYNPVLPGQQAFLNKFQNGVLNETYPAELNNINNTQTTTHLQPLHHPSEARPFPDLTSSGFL
CCAAT/enhancer-binding protein beta (Homo sapiens), sequence (P17676 whole entry, looked up, the tested form may be a part): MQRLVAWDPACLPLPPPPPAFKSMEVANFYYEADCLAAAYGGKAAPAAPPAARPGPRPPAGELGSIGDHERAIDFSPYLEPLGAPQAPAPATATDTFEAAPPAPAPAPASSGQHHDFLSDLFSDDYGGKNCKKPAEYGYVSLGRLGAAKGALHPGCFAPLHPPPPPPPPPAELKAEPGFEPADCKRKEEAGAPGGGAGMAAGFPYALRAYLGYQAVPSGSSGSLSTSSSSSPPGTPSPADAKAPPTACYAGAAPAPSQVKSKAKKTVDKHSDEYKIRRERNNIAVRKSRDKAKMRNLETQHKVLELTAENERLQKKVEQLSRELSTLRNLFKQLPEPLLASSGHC
Cellular tumor antigen p53 (Homo sapiens), sequence (P04637 whole entry, looked up, the tested form may be a part): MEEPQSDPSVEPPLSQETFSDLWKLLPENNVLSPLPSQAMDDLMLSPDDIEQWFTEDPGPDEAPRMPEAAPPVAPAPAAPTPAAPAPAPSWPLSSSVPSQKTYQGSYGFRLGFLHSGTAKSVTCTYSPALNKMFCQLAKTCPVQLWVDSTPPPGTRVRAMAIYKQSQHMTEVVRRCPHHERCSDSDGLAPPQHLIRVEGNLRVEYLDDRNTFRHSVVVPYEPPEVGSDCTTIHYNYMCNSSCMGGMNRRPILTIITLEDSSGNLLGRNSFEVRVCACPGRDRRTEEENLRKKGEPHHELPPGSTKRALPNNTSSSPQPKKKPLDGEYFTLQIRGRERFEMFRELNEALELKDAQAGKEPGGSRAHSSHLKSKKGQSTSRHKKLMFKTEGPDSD
Hypoxia-inducible factor 1-alpha (Homo sapiens), sequence (Q16665 whole entry, looked up): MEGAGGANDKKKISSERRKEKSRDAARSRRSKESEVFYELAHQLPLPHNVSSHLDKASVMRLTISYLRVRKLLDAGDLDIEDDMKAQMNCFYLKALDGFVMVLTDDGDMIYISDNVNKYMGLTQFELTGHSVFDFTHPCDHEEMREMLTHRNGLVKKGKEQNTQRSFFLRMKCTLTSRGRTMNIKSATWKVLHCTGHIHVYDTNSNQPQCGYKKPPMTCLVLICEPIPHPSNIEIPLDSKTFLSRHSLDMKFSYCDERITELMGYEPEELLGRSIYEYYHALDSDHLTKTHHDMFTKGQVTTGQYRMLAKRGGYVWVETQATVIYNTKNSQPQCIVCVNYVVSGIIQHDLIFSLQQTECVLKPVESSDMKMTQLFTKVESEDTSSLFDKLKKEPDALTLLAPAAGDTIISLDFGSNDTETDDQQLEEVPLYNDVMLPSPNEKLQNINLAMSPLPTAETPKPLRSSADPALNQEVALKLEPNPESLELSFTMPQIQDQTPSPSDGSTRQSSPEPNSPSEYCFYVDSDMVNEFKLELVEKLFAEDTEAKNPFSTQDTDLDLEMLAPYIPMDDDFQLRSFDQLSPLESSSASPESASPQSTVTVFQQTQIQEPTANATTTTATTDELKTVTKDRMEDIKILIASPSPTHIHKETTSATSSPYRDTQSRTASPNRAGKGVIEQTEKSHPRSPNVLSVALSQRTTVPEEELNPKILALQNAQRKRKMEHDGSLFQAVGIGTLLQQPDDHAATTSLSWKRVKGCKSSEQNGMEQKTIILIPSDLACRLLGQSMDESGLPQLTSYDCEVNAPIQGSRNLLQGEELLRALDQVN
Transcriptional activator Myb (Homo sapiens), sequence (P10242 whole entry, looked up): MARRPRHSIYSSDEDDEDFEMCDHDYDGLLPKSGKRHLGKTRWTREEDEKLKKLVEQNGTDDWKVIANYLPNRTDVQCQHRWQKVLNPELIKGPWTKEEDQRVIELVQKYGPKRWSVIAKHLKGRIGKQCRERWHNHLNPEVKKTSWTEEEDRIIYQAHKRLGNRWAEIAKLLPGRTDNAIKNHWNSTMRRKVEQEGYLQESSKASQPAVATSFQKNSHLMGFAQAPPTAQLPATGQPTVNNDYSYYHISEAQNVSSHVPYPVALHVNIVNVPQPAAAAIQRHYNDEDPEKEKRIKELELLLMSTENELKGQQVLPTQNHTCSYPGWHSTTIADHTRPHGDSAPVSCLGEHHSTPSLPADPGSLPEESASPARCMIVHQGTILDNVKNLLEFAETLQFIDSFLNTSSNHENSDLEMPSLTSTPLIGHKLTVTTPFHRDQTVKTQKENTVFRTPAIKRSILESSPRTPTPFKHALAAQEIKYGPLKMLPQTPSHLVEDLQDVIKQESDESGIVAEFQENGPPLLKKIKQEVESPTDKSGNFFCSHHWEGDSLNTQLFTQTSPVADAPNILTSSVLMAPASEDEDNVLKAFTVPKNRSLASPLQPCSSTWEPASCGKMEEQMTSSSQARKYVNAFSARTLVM
Heat shock factor protein 1 (Homo sapiens), sequence (Q00613 whole entry, looked up, the tested form may be a part): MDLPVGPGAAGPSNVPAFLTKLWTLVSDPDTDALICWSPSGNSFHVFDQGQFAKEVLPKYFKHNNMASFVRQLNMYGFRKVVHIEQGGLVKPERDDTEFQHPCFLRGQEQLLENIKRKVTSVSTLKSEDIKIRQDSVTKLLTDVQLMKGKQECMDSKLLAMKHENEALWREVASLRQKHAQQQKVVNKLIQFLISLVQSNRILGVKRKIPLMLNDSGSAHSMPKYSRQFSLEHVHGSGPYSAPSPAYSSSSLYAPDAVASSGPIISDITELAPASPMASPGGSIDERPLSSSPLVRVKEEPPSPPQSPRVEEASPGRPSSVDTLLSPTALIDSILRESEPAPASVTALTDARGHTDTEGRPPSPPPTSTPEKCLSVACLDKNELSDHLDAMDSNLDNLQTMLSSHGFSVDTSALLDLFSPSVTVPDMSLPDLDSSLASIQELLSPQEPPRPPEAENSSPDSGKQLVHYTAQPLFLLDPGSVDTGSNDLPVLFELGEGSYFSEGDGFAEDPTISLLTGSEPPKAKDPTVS

CC(C)C(=O)Cl
inactive: [1] | [2] | [3] | [4] | [5] | [6] | [7] | [8] | [9] | [10] | [11] | [12] | [13] | [14] | [15] | [16] | [17] | [18] | [19]

Nc1cc(Cl)cc(Cl)c1
inactive: [1] | [2] | [3] | [4] | [5] | [6] | [8] | [9] | [10] | [11] | [12] | [13] | [14] | [15] | [16] | [20] | [17] | [18] | [19]

CCCOC(=O)c1ccccc1C(=O)OCCC
inactive: [1] | [2] | [3] | [4] | [5] | [6] | [7] | [8] | [9] | [10] | [11] | [13] | [14] | [15] | [16] | [20] | [17] | [18] | [19]

O=P1(NCCCl)OCCCN1CCCl (stereo unspecified)
inactive: [1] | [2] | [3] | [4] | [5] | [7] | [8] | [9] | [10] | [11] | [13] | [14] | [15] | [16] | [20] | [17] | [19]

O=C(O)COc1ccccc1
inactive: [1] | [2] | [3] | [4] | [5] | [6] | [7] | [9] | [10] | [11] | [12] | [13] | [14] | [15] | [16] | [20] | [17] | [18] | [19]

O=c1[nH]c(Cl)c(Cl)cc1Cl
active: [3] 13.8 µM | [9] 59.5 µM | [20] 76.3 µM
inactive: [1] | [2] | [4] | [5] | [7] | [10] | [12] | [13] | [14] | [15] | [16] | [17] | [18] | [19]

COC(C)(C)CCC[C@H](C)C/C=C/C(C)=C/C(=O)OC(C)C
active: [2] 100 µM | [4] 112 µM | [5] 82.3 µM | [6] 145 µM | [14] 165 µM | [18] 157 µM
inactive: [1] | [3] | [7] | [8] | [9] | [11] | [13] | [15] | [16] | [17]
